Screening data from PubChem BioAssay.
D1 antag – Antagonist of Human D 1 Dopamine Receptor: qHTS; HEK293 TREx D1 cells, calcium flux, dopamine EC80; active compounds read low; activity change, negative = inhibition, % at 10 µM; actives 3.2% (n = 360,000); D(1A) dopamine receptor (Homo sapiens), P21728; in the data active = activity change below about -30%; also: % is scaled to controls: 0 for no effect and ±100 for the full control effect
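Kinetic fluorescence of a calcium dye serves as the read-out. D1-expressing Hek293 Trex cells, induced overnight at 30 C, are exposed to compound for 180 s before an EC80 dopamine addition, then read 180 s further.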
D1 PAM – Potentiators of Human D1 Dopamine Receptor: qHTS. potentiation, % at 10 µM. actives 0.036% (n = 360,000). D(1A) dopamine receptor (Homo sapiens), P21728. HEK293 TREx D1 cells, calcium flux, dopamine EC20 potentiation; in the data active = potentiation above about 30%; also: 0% is about no effect
D1 agonist – Allosteric Agonists of the Human D1 Dopamine Receptor: qHTS | D(1A) dopamine receptor (Homo sapiens), P21728 | HEK293 T-REx D1 cells, calcium flux, agonist mode | activation, % at 2 µM | actives 1% (n = 360,000) | AID 504660, 2011; in the data active = activation above about 30%; also: 0% is about no effect
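Tetracycline-induced HEK293 TREx D1 cells, force-coupled to calcium signalling, were dye-loaded with a no-wash calcium kit. Compound was pin-added after a 10 s baseline. Fluorescence was read kinetically at 1 cycle/s for 180 s, with calcium rises flagged as agonism.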
TRHR agonist-1 – qHTS for Small Molecule Agonists and Allosteric Enhancers of Human TRH Receptor: Primary Screen for Agonists | Thyrotropin-releasing hormone receptor (Homo sapiens), P34981 | TRHR cells, calcium flux fluo-8, FDSS agonist mode | activation, % at 2 µM | actives 0.18% (n = 360,000) | AID 493084, 2011; in the data active = activation above about 30%; also: 0% is about no effect
Target sequence (P34981 whole entry, looked up): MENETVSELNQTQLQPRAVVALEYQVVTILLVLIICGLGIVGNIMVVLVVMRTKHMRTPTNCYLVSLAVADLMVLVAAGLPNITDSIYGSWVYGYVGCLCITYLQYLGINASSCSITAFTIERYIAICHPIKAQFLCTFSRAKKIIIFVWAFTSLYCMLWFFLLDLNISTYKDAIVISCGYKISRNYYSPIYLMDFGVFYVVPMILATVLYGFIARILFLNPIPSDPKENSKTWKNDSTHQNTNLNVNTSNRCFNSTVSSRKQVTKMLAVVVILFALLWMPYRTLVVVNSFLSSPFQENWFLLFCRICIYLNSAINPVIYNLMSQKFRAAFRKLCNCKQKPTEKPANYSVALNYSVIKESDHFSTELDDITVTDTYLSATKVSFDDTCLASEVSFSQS
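Read-out: compound-evoked intracellular calcium rise in TRHR cells, fluo-8 dye, kinetic FDSS fluorescence at 1 s/cycle following a 10-cycle baseline. Cells cultured overnight before dye loading (30 min–1.5 h, RT).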
TRHR enhancer-1 – qHTS for Small Molecule Agonists and Allosteric Enhancers of Human TRH Receptor: Primary Screen for Enhancers | Thyrotropin-releasing hormone receptor (Homo sapiens), P34981 | TRHR cells, fluo-8 calcium fluorescence, EC20 TRH enhancement | enhancement, % at 2 µM | actives 0.66% (n = 360,000) | AID 493056, 2011; in the data active = enhancement above about 30%; also: 0% is about no effect
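TRHR-expressing cells loaded with fluo-8 calcium dye were read kinetically (ex 480/em 530) during compound addition, then stimulated with an EC20 of TRH (10 nM final). Enhancement of the Gq-mediated intracellular calcium response was scored.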
TRHR enhancer-2 – qHTS for Small Molecule Agonists and Allosteric Enhancers of Human TRH Receptor: Confirmation Screen for Enhancers. shares compounds with TRHR enhancer-1. TRH receptor cell assay, enhancer confirmation qHTS. activity change, negative = inhibition, % at 46.1 µM. 970 tested, under 10 active. AID 493076, 2011;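 also: compound effect scored on response to added TRH at EC20 of 10 nM; 0% is about no effect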
TRHR agonist-2 – qHTS for Small Molecule Agonists and Allosteric Enhancers of Human TRH Receptor: Confirmation Screen for Agonists | shares compounds with TRHR enhancer-1 | TRHR-expressing cells, agonist activation read-out | Potency, µM (top dose mostly 46.1 µM), for inactives: at the top dose activation, actives largely listed as activators | actives 8% (n = 970); also: potency is read from the fitted curve at half-maximal effect; 0% is about no effect; nearly all actives have a fitted effect of over 75% in size
Starred values were filed as active, the others as inactive; ? = inconclusive; . = not tested or not shown. In the library only some 4.6% were active in any assay of this set; here they are far more common. Unless noted, calls follow the shape of the dose curve; as a rule, active = well fitted curve in the direction sought with a large enough effect; inconclusive = small, poorly fitted or top-dose-only effect, or another doubt; inactive = no such curve, though single readings can be large; an effect the other way counts as inactive or inconclusive.

SMILES	D1 antag	D1 PAM	D1 agonist	TRHR agonist-1	TRHR enhancer-1	TRHR enhancer-2	TRHR agonist-2
Oc1oc(-c2cccc3ccccc23)nc1/C=N/c1nccs1	2	-3	44*	34*	12	-6	?
CCN(CC)c1ccc(/C=C2\CCC(/C=N/NC(=O)c3ccc(=O)n(C)c3)=C2N2CCOCC2)cc1	13	7	74*	36*	11	9	?
CCc1cccc(-n2c(=O)c3cccnc3n2CC(=O)Nc2ccccc2C(=O)OC)c1	9	-2	4	0	-3	.	.
COc1ccc(-n2ncc(C(=O)Nc3ccc4c(c3)OCO4)c2C2CCN(C(=O)OC(C)(C)C)CC2)cc1	-6	-2	3	0	-10	.	.
Nc1c2c(nc3ccc(Br)cc13)N(C1CCCCC1)CC2	-30	-15	5	1	4	.	.
CCc1ccc(CN(C)CC(O)COc2cccc3ccccc23)cc1 (configuration not stated)	10	0	-1	0	42*	?	1%
O=C(CSc1ncnc2sc3c(c12)CCCC3)c1ccccc1	6	5	0	0	4	.	.
O=C(Nc1ccccc1C(=O)O)c1cc(S(=O)(=O)N2CCOCC2)c(Br)s1	10	6	7	-1	45*	4	-1%
CCOc1ccc(N=C2NC(=O)C(CC(=O)O)S2)cc1 (configuration not stated)	-4	-3	3	1	53*	-11	-1%
COc1ccc(OC)c(NC(=O)CSc2nccn2-c2cc(C)cc(C)c2)c1	-13	3	4	-1	-1	.	.
COC(=O)Cc1c(O)ccn(CCc2ccccc2)c1=O	1	15	2	2	51*	2	5%
CCCCCC1CC(=O)N(Cc2ccccc2)C(=O)N1 (configuration not stated)	9	-4	1	-1	69*	-4	0%
COc1ccc2c(C#N)c3ccccn3c2c1	-16	-6	18	10	47*	-10	?
CCc1ccc2ncc(S(=O)(=O)c3ccc(C)c(C)c3)c(N3CCCC3)c2c1	-7	-2	4	0	-14	.	.
Cc1c(NC(=S)NC(=O)c2cccc3ccccc23)cccc1C(=O)O	-5	-2	5	0	65*	-5	-1%
COc1ccc(NC(=O)c2cccs2)cc1	-9	-6	2	0	-2	.	.
CN(C)CCCNC1=CC(=O)CC(c2ccccc2)C1 (configuration not stated)	-1	-1	-1	0	56*	12	-1%
O=S(=O)(NCc1ccccc1F)NCc1ccccc1F	-25	-7	-1	-1	58*	-6	0%
CCOC(=O)c1c(C)[nH]c(C)c1S(=O)(=O)NCC(=O)Nc1ccc(C)cc1C	-11	-3	3	0	7	.	.
COc1ccc(/C=C2\CC/C(=C\c3ccc(OC)cc3OC)C2=O)c(OC)c1	10	-1	54*	34*	-5	0	23µM*
COc1cccc(NC(=O)C(=O)NCCc2csc(-c3ccc(C)cc3)n2)c1	8	-5	11	0	1	.	.
O=C(C1CCC(=O)N(C2CCCC2)C1)N1CCC(Oc2cccc(F)c2)CC1 (configuration not stated)	8	-5	2	1	0	.	.
